Measured values as given in the supplement of paper PMC11732987, “Enantioselective OTUD7B fragment discovery through chemoproteomics screening and high-throughput optimisation” (Communications Chemistry, 2025).

Columns and labels:
Test in all cases: log2 ratio of Biotin-Ahx-Ub-VS probe labelling (fragment/DMSO); higher = less target engagement (more negative = stronger competition), active = hit call of the paper (q ≤ 0.05, log2 ratio ≤ -1)
Conditions in all cases: compound concentration: 200 uM; treatment time: 3 h
USP9X = USP9X (UniProt Q93008)
Chain of USP9X (Q93008 whole entry, the tested form may be a part): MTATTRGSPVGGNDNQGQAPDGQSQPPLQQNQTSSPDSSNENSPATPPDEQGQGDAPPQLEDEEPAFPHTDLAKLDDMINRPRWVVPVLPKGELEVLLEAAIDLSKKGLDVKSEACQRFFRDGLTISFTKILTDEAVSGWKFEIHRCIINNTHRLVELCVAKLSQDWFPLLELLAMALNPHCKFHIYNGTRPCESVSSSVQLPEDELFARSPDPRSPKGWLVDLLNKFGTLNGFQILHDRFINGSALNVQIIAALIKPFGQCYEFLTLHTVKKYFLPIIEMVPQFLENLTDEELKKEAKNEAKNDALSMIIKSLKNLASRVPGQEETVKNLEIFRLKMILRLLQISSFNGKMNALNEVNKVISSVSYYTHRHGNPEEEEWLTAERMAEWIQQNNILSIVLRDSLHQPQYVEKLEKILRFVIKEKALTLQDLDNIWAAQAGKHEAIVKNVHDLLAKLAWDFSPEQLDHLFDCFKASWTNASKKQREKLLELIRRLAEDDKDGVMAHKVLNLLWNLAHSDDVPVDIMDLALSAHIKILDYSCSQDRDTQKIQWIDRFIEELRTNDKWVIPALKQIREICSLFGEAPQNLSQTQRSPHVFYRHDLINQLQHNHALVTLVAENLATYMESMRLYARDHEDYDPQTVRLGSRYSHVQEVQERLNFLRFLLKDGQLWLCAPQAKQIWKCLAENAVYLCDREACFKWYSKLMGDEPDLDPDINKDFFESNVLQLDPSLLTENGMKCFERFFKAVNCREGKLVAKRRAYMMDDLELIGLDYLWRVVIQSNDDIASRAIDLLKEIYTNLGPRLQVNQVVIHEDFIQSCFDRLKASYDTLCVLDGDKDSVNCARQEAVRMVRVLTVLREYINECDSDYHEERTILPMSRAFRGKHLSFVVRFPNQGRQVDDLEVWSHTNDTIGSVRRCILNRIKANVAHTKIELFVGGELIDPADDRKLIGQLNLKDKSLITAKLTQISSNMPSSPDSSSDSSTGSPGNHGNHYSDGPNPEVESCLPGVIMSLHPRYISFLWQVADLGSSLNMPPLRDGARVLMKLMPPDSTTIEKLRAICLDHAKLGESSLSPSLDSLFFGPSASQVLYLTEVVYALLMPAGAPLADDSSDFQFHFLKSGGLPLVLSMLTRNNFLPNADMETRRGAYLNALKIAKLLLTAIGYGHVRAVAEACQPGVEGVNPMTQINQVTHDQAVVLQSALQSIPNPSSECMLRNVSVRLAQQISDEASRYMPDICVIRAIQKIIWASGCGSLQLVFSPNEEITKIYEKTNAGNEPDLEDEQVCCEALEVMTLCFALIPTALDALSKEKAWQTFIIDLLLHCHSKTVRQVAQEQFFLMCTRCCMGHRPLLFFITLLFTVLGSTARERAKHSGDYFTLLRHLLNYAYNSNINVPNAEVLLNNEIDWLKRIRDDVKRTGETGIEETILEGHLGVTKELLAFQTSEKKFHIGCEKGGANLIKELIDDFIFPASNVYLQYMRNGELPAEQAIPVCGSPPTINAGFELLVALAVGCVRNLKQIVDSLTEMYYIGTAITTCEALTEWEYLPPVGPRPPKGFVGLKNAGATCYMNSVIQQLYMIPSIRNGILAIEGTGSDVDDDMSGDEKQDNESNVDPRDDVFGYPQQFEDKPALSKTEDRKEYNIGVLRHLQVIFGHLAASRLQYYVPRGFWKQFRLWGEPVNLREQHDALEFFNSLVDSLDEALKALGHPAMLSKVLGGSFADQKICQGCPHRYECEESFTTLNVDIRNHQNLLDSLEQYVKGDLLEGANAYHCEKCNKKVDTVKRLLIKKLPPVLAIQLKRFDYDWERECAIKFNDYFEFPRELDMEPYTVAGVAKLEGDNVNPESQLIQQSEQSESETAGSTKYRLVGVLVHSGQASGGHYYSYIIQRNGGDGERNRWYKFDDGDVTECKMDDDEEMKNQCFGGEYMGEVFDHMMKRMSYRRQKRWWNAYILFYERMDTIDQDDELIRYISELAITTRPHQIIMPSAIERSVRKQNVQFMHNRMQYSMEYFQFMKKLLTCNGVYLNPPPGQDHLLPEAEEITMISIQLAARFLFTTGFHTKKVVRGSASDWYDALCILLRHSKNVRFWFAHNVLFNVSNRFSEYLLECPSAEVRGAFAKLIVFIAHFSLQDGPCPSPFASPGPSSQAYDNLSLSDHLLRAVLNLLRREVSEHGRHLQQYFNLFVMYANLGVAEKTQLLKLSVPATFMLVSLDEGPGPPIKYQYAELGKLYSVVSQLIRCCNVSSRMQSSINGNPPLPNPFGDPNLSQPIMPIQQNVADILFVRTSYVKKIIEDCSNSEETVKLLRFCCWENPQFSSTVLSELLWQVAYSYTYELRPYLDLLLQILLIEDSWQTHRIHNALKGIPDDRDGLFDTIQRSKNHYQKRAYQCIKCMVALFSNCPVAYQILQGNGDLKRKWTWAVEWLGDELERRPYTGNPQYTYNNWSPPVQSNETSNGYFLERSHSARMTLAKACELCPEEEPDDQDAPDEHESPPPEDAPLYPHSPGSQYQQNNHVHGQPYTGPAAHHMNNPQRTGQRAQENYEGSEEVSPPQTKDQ
Method in brief: (§1)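 HEK293T lysate, 495 µg per sample in Tris/CHAPS/IGEPAL buffer with protease inhibitors, was treated in triplicate with fragment at 200 µM or vehicle for 3 h and then with Biotin-Ahx-Ub-VS at 0.5 µM final for 1 h. Labelled DUBs were NeutrAvidin-enriched, digested with LysC and trypsin, and run by diaPASEF LC-MS/MS. Spectronaut label-free quantities were global-median-normalised, and values are average log2 fragment/vehicle ratios by unpaired t-test on proteins with ≥2 unique peptides.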

UniProt O00487 = molecular target: UniProt O00487
Chain of UniProt O00487 (O00487 whole entry): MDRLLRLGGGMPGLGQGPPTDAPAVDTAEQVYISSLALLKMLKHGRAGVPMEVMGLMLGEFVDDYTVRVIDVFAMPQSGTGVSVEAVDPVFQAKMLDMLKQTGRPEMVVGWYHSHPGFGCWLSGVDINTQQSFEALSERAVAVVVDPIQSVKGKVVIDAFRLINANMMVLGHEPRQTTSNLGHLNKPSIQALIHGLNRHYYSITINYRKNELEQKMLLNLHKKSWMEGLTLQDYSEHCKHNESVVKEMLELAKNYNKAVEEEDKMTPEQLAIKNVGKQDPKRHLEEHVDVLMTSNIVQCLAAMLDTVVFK
Method in brief: as §1

UniProt O00507 = molecular target: UniProt O00507
Method in brief: as §1

UniProt P51784 = molecular target: UniProt P51784
Chain of UniProt P51784 (P51784 whole entry): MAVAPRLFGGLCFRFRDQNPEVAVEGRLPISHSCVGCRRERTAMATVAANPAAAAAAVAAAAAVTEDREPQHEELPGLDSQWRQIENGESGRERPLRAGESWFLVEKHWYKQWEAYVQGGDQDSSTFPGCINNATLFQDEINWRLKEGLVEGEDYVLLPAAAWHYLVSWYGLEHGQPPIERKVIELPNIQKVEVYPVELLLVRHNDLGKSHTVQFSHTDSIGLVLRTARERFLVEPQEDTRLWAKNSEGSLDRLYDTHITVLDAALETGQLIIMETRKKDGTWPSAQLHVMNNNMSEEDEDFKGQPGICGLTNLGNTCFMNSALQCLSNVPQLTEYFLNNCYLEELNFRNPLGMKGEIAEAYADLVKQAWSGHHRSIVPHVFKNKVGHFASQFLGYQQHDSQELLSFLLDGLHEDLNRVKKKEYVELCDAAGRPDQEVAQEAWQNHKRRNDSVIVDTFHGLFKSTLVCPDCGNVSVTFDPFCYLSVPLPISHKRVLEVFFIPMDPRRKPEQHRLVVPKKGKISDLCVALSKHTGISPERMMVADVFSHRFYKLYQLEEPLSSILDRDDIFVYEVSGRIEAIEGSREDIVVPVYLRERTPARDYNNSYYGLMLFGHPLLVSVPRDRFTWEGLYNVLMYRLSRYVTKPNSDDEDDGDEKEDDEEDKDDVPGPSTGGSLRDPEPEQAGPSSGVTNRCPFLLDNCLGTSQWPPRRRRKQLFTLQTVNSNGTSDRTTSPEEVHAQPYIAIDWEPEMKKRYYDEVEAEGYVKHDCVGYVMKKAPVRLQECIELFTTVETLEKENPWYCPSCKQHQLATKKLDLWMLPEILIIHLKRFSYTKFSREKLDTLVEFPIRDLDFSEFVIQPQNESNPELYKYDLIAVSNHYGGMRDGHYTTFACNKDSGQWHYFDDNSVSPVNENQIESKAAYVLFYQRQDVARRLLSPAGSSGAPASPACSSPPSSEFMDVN
Method in brief: as §1

UniProt Q5T2D3 = molecular target: T1, UniProt Q5T2D3
T1 sequence (whole entry): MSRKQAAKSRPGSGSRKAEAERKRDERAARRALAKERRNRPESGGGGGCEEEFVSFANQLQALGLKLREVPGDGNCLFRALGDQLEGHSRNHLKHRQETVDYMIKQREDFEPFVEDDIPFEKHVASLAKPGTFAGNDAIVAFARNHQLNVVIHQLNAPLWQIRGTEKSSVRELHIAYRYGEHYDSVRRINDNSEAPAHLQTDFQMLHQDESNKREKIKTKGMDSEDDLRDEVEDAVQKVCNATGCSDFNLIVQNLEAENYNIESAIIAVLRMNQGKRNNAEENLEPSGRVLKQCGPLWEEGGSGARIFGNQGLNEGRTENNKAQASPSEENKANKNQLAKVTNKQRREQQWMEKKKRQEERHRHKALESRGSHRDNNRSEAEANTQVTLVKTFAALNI
Method in brief: as §1

UniProt Q8TE49 = molecular target: T2, UniProt Q8TE49
T2 sequence (whole entry): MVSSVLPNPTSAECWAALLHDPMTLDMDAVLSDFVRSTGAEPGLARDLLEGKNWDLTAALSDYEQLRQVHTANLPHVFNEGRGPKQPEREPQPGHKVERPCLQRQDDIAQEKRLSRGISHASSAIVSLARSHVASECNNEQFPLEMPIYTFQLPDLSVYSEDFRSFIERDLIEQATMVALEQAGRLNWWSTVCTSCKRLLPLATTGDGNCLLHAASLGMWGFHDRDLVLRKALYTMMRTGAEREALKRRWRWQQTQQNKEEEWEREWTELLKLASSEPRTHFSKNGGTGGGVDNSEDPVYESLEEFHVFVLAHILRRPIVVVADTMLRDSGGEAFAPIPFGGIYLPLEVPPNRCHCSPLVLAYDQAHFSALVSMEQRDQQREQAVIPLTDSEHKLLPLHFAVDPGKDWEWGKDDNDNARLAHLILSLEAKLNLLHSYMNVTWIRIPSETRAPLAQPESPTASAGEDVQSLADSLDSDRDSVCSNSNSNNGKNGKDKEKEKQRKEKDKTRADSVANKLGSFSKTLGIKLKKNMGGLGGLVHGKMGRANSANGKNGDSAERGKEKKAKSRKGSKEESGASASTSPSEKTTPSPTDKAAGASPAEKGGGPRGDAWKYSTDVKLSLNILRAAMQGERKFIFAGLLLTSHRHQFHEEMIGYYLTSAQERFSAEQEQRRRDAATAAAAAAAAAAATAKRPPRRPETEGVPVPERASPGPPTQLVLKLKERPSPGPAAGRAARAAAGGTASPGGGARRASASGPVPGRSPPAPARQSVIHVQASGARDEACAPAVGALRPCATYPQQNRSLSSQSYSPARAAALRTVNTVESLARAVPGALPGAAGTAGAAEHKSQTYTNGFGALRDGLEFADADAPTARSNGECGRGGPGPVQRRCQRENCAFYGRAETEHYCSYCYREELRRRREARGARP
Method in brief: as §1

UniProt Q9P2H5 = molecular target: T3, UniProt Q9P2H5
T3 sequence (whole entry): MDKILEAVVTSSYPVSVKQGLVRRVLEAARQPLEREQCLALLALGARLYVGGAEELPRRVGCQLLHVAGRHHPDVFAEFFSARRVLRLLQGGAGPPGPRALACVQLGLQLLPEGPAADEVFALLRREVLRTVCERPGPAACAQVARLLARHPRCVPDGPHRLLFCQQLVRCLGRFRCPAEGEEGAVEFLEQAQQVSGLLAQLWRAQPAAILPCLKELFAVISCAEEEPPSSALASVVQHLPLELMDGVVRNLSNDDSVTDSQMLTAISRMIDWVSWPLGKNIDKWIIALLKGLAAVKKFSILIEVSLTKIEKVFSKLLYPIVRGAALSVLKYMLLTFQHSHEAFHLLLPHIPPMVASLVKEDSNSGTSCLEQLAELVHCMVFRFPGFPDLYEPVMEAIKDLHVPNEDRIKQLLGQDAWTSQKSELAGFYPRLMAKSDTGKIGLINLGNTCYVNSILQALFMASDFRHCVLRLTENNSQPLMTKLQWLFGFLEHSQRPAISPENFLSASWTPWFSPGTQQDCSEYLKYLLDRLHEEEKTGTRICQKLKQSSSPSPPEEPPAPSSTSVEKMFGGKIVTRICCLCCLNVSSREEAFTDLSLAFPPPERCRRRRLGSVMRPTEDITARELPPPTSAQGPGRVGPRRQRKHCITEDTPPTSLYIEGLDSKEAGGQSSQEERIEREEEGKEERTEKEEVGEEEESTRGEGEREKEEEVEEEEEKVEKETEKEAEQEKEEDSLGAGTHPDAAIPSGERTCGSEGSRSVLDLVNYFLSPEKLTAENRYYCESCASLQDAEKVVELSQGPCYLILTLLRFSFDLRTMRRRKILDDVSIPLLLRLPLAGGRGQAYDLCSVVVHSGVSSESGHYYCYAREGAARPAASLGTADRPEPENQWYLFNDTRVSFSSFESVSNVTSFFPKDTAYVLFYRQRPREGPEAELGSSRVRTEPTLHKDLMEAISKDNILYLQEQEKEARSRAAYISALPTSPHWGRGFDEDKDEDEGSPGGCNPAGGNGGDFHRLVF
Method in brief: as §1

UniProt Q9UGI0 = molecular target: T4, UniProt Q9UGI0
T4 sequence (whole entry): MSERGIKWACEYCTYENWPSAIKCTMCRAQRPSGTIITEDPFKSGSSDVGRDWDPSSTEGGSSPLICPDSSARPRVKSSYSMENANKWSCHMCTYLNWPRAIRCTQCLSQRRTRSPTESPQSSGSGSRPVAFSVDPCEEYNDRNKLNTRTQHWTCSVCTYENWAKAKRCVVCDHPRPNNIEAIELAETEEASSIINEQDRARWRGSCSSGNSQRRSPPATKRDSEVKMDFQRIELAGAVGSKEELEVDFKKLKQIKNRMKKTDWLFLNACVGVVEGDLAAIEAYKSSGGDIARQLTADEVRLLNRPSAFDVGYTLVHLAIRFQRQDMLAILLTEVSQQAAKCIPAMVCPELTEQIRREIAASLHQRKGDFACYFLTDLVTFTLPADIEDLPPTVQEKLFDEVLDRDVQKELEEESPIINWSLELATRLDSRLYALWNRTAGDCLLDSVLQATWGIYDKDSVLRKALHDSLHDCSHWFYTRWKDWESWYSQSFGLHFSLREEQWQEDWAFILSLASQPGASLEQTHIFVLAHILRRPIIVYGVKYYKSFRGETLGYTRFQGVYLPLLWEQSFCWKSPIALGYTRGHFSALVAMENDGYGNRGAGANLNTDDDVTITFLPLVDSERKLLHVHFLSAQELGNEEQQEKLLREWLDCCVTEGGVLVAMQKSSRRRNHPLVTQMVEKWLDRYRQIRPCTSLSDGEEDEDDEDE
Method in brief: as §1

YOD1 = molecular target: T5, YOD1 (UniProt Q5VVQ6)
T5 sequence (whole entry): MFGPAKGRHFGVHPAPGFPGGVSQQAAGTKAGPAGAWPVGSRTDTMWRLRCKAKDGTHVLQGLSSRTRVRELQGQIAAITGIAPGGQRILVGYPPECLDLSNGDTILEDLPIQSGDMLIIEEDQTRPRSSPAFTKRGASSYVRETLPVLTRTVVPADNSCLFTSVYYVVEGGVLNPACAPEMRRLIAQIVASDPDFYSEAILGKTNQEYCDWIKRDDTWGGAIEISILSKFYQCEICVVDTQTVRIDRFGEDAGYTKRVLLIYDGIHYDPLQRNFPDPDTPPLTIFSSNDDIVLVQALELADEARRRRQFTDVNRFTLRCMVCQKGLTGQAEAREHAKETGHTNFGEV
Method in brief: as §1

Measured: log2 ratio of Biotin-Ahx-Ub-VS probe labelling

Cc1nc(CN2CCCN(C(=O)CCl)CC2)no1.Cl
inactive: USP9X 0.101 | UniProt O00487 0.118 | UniProt O00507 0.543 | UniProt P51784 0.151 | UniProt Q5T2D3 -0.111 | UniProt Q8TE49 0.0982 | UniProt Q9P2H5 -0.193 | UniProt Q9UGI0 0.143 | YOD1 0.273
